From article PMC7819943, “Rice protein-binding microarrays: a tool to detect cis-acting elements near promoter regions in rice” come the findings set out here.

Over roughly 68,000 sequences, “fluorescence intensity (a.u.)” has its median near 9,100; the highest 2% begin near 16,000. For the sample, the highest values were picked, then their nearest neighbours and some sequences at random.

Chain of OsWRKY34 (Q0JBA9 entry or part of it): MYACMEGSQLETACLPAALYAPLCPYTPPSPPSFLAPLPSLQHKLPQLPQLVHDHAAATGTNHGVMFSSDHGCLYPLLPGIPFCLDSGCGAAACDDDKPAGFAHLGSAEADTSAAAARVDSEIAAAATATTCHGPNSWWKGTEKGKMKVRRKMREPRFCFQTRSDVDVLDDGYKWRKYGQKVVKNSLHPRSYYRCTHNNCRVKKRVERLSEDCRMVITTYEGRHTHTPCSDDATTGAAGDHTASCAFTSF

The target of the test is OsWRKY34 (Oryza sativa, UniProt Q0JBA9 1-250). The experiment in a line: protein-binding microarray (RPBM); PBS, 2% BSA, 51.3 ng/ul salmon testes DNA, 50 uM zinc acetate, 200 nM TF, 25 C, 1 h; high values mean tight binding. Particulars: protein: recombinant; tags: N-terminal polyhistidine and DsRed monomer fusion (pET32a); label: CyDye5-dUTP incorporated in the synthesized complementary strand; 3' TTTTT single-stranded linker to array surface; dsDNA, one strand shown. In outline:
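The binding signal for each feature is its fluorescence intensity in arbitrary units. An Axon 4000B scanner was used to read a custom Agilent array that had been made double-stranded with Cy5-dUTP primer extension, blocked with 2% BSA, incubated at 25 °C for 1 h with 200 nM protein in PBS, 2% BSA, salmon testes DNA and 50 µM zinc acetate, and washed. The protein was an N-terminal polyhistidine–DsRed transcription factor fusion from E. coli BL21-CodonPlus, purified on Ni–NTA.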
Take “CATGTTAATTTTCTACTACAGCTTAGGTTGATGCTATGTTCGGAGTCACCTAGTGCAG”: the binding signal was 8270 fluorescence intensity (a.u.). Consider “GGGTGTTATGAGTTGTGTTTGCTGTAGCTTGTCAGCTGTTCGGAGTCACCTAGTGCAG”, for which the binding signal is 10600 fluorescence intensity (a.u.). Under “CTGCTATGAATTATCGGTTGCTTCCGGTGTTGGGCATTGACGGAGTCACCTAGTGCAG” stands 12400 fluorescence intensity (a.u.); under “TTGCTTTCCTTGGCCTCACGCTTGTTCCATGTTAGTTCGACGGAGTCACCTAGTGCAG”, 16100 fluorescence intensity (a.u.). Take “AAAAAAATCTCGTTGTTACTGTCTATAGATCACTATATTACGGAGTCACCTAGTGCAG”: the binding signal was 8570 fluorescence intensity (a.u.). As to “GAGTCATAGTAGTGTAGTAGTGGGTCAACTCAGTCAAGTCCGGAGTCACCTAGTGCAG”, the binding signal is 8290 fluorescence intensity (a.u.). With “CTATTCTTGTGCATTCTGTTTTTTATCGTACATGCTACAGCGGAGTCACCTAGTGCAG”, the binding signal is 11800 fluorescence intensity (a.u.). As for “CGGAGATCTTCAGAAACGAGTTATTTTTCCTCGCAAAACGCGGAGTCACCTAGTGCAG”, the binding signal is 8690 fluorescence intensity (a.u.).

As for “ACTTTGTCCACCCATTTTGTGTTGTCTCGTTGTTTCTATTCGGAGTCACCTAGTGCAG”, the binding signal is 17000 fluorescence intensity (a.u.). Turning to “CTAAATGTTTAACGCCGTTGACTTTTTAAAACATATTTGACGGAGTCACCTAGTGCAG”, the binding signal was 13400 fluorescence intensity (a.u.). Under “CCTTCTCGGGCTTTGTTGTACGTATGCGTCTCGTGTTGGGCGGAGTCACCTAGTGCAG” stands 8780 fluorescence intensity (a.u.). For the sequence “TCCCTAAAATTTTTCACCCTTTCACATTAAACGTTTAACACGGAGTCACCTAGTGCAG”, the binding signal was 11400 fluorescence intensity (a.u.).

Consider “ACTCTCTCCGTCCTTAAATATTTGACGCCGTTGACTTTTTCGGAGTCACCTAGTGCAG”, for which the binding signal is 30600 fluorescence intensity (a.u.). Under “GTACTCCCTCTGACCCTAAATATTTGACGTCGTTGACTTTCGGAGTCACCTAGTGCAG” stands 16300 fluorescence intensity (a.u.). For the sequence “TTGTTGGGTGCTGAATTGCTGATGTGGTGGGGTGACATGACGGAGTCACCTAGTGCAG”, the binding signal was 12500 fluorescence intensity (a.u.).

“TTCTAAATTTGAAACGGTTTTATGACTTCTTTTCAGCGTTCGGAGTCACCTAGTGCAG”: the binding signal is 8520 fluorescence intensity (a.u.).

For the sequence “ATTTGTTTGTTTTTTTAATAAATGATGTTGTTGACTTTTACGGAGTCACCTAGTGCAG”, the binding signal is 9030 fluorescence intensity (a.u.).

“ACGGTTGTGTATTTCATAGTAGGGTGTAAATGTACGCTGACGGAGTCACCTAGTGCAG”: the binding signal is 8030 fluorescence intensity (a.u.). Under “GTAATTTAATGTTCATTATGGTGTTTCTTAATTGTTTTTTCGGAGTCACCTAGTGCAG” stands 9320 fluorescence intensity (a.u.); under “TTTGGGATAAATCATGAGGGGTTAAAAGTTGTTATATTTTCGGAGTCACCTAGTGCAG”, 10100 fluorescence intensity (a.u.). For the sequence “CGATCTCAGCTGTCACTCACTATGTGGTTCATCTAACTGACGGAGTCACCTAGTGCAG”, the binding signal was 9510 fluorescence intensity (a.u.). For “ATTAGTTTTTTTTTCTATATTTAATACTCCATGCATATGTCGGAGTCACCTAGTGCAG” the value was 9200 fluorescence intensity (a.u.). As for “CCGCGGTGGGGCATGGTGGTGAGGTGGGAGGGAGGGAGCTCGGAGTCACCTAGTGCAG”, the binding signal was 17100 fluorescence intensity (a.u.). For “CCACCAATCCACCACCGCCACGCCACTTCACCCTTGTTTTCGGAGTCACCTAGTGCAG” the value was 9810 fluorescence intensity (a.u.); for “GACACGGAAAATCATGGTTTGACTTTTTTTTTTGGGACGGCGGAGTCACCTAGTGCAG”, 19400 fluorescence intensity (a.u.); for “TTCTATGTTGTGGTTCTGTGTTTTACACTTCAGTTTTGTTCGGAGTCACCTAGTGCAG”, 8030 fluorescence intensity (a.u.). For “TGGGGATGCGGGGTGGCGCGGGAGGAGGGAGAGGACGGAGCGGAGTCACCTAGTGCAG” the value was 8670 fluorescence intensity (a.u.); for “ACTTCCCATTGTTGTTGCCATCGCCGCCGCCGCCGCCGCCCGGAGTCACCTAGTGCAG”, 12200 fluorescence intensity (a.u.). Regarding “TACATGTCTTAGAGCTACACATCTCTGATTTTTTTTTACACGGAGTCACCTAGTGCAG”, the binding signal is 8950 fluorescence intensity (a.u.). Under “GCGGGGTTGATTTCTGACTGAGATTTTGTTTTTCTTTTCTCGGAGTCACCTAGTGCAG” stands 14000 fluorescence intensity (a.u.).

For “CTGCTTCTTTTGTTTGGTTGGTTTCAGGGCTTCGTGGCCACGGAGTCACCTAGTGCAG”, the binding signal is 17800 fluorescence intensity (a.u.). For “TTTGATTTTGGTCAAAGTCAAACTACTCTAAGTTTGACTACGGAGTCACCTAGTGCAG” the value was 13400 fluorescence intensity (a.u.); for “AAGTGCTCGATCGGGAGCGGTGGTGGTGGTGGGGAGAGAGCGGAGTCACCTAGTGCAG”, 11300 fluorescence intensity (a.u.); for “AAAAAGTCAACGGCGTCATATATTAAAATATGGAGAGAGTCGGAGTCACCTAGTGCAG”, 8150 fluorescence intensity (a.u.).

Consider “TTTATCGCTTTGACTGTTCTACATCTTGCCTCGCCGTGCACGGAGTCACCTAGTGCAG”, for which the binding signal was 9040 fluorescence intensity (a.u.). For “GGTAGATTATATTAGGTTTTTCTTCGTGTTGTATTCACGACGGAGTCACCTAGTGCAG”, the binding signal is 8720 fluorescence intensity (a.u.). On to “ATATCTACTCCCGGTTTCTGCTGGATTCCTTCCTTTTTCTCGGAGTCACCTAGTGCAG”, for which the binding signal is 17500 fluorescence intensity (a.u.). Turning to “GGGTGGTCCTGCTTCTACCTTGTATACAAAACATTTCTTCCGGAGTCACCTAGTGCAG”, the binding signal is 17000 fluorescence intensity (a.u.). For “CTTATCCACCATCAATGTTCCTGACTTCAATTTTTCGTTGCGGAGTCACCTAGTGCAG” the value was 10500 fluorescence intensity (a.u.); for “CCTCGACCTCTCGCTACTCCAGGCGCCGCCCCATCAGATGCGGAGTCACCTAGTGCAG”, 8200 fluorescence intensity (a.u.); for “GATCCGCTCGCCCCGCCGCGCCGCCGACCATCGCCATCGCCGGAGTCACCTAGTGCAG”, 8410 fluorescence intensity (a.u.). For “CTATTCTTGTGTTTTTTTCTATGTTTAATCCTATGTTTTACGGAGTCACCTAGTGCAG” the value was 16600 fluorescence intensity (a.u.); for “CTATAGGTGGATTTTTAGGGACTCACCCGTAAAAACAGGTCGGAGTCACCTAGTGCAG”, 26800 fluorescence intensity (a.u.); for “GAGAGGATGGAGGTGGATGAGGGAGAGGGGCGGGAGACCGCGGAGTCACCTAGTGCAG”, 9460 fluorescence intensity (a.u.). On to “CGCAATCCACTTTCTCTCGCCAAGTCGTCGTCCATCCGATCGGAGTCACCTAGTGCAG”, for which the binding signal is 9020 fluorescence intensity (a.u.). For “AATGGTGCAATACAATTTCAAGCGTATCACTGTTGTTCCTCGGAGTCACCTAGTGCAG” the value was 9720 fluorescence intensity (a.u.); for “GGCCCATCTGACCAAGCCCAGCTCGCGTCGTCGTGTTGATCGGAGTCACCTAGTGCAG”, 8930 fluorescence intensity (a.u.); for “GTGGGATTAGGATTGGAAAATGAATGAAGGGTTAGAATTACGGAGTCACCTAGTGCAG”, 8560 fluorescence intensity (a.u.).

For “GGAGGATGCGGGTGGTGGTGGAGGAGGAGGAGGCCGAGGTCGGAGTCACCTAGTGCAG”, the binding signal was 12400 fluorescence intensity (a.u.). With “AAAATAACTTACGGGGTGGAATGTCAAACTTCAAGTGACTCGGAGTCACCTAGTGCAG”, the binding signal is 8470 fluorescence intensity (a.u.). Under “CTCAGTATTGGGTTGGGTGGTGGTGGCGGCGGTGGCAGTGCGGAGTCACCTAGTGCAG” stands 13700 fluorescence intensity (a.u.); under “CATATGTTGTTTTCTATTTCCCACTAATTTTCGTCATTTTCGGAGTCACCTAGTGCAG”, 10400 fluorescence intensity (a.u.). With “GCTCTGAATTTTATTTTTTCCGCTTCTTGATTTCTTCGTTCGGAGTCACCTAGTGCAG”, the binding signal is 9450 fluorescence intensity (a.u.).

Turning to “AACCTTTCTATAGATTTTTTTTTTTTACAAAAACACATCACGGAGTCACCTAGTGCAG”, the binding signal is 11700 fluorescence intensity (a.u.).

With “TACCTCCGTTTTTTAATAGATGACGCCGTTGACTTTTTCTCGGAGTCACCTAGTGCAG”, the binding signal is 25000 fluorescence intensity (a.u.). For the sequence “CGTTTGTTGGGTGCGGCGGGCGGGGAGGAGCTCGTGAATGCGGAGTCACCTAGTGCAG”, the binding signal was 19600 fluorescence intensity (a.u.).
